MIN6 prolif = induces beta-cell replication in MIN6 cells; MIN6 cells proliferation, ATPlite luminescence, 48 h; cells starved in 0.2% serum; 100% = growth in 10% serum; proliferation, % at 10 µM; 330,000 tested, 0.29% active; AID 2380;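 active means compounds whose signal lies at least 3.5 SD above the mean of all wells on their plate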;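 further: 0% = DMSO-treated cells in low-serum medium and 100% = 10% serum control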
GRIN3A LBD mod = modulates the human NR3A ligand-binding domain; 340,000 tested, 2.5% active; AID 1259313; NR3A LBD differential scanning fluorimetry, Tm shift; 0% = protein alone, 100% = glycine-bound protein; Tm shift relative to glycine control, % at 25 µM;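 active means melting temperature shift of at least 10% of the positive control shift, at one fixed dose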
FAS-TE inh = inhibitors of human fatty acid synthase thioesterase domain. P49327. recombinant FAS-TE, OMFH fluorogenic substrate, fluorescence endpoint. inhibition, % at 15 µM. 360,000 tested, 0.67% active. AID 602261;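 active means compounds whose normalised, plate-corrected inhibition of enzyme fluorescence in the single-dose primary screen is 50% or more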;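 further: 0% = DMSO with enzyme and 100% = substrate without enzyme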
MPTP block = permeability transition pore inhibition; isolated mouse mitochondria, Ca2+ swelling absorbance, 30 min; inhibition, % at 10 µM; 360,000 tested, 1.4% active;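 active means inhibition of 50% or more, scaled per plate between neutral and stimulator controls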;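 further: 0% = DMSO wells given calcium and 100% = 1 mM EGTA wells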
pCIP destab = compounds decreasing mouse p/CIP protein stability; F442A p/CIP-EGFP cells, EGFP fluorescence, 16 h; 290,000 tested, 0.01% active; AID 1984; decrease of EGFP signal, % at 10 µM;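 active means EGFP signal decrease of at least 30% at 10 µM or well 3 SD below plate mean, unless failing retest; inactive means the rest, including hits failing retest or dose response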
Target sequence (Q05BA5 1-1403): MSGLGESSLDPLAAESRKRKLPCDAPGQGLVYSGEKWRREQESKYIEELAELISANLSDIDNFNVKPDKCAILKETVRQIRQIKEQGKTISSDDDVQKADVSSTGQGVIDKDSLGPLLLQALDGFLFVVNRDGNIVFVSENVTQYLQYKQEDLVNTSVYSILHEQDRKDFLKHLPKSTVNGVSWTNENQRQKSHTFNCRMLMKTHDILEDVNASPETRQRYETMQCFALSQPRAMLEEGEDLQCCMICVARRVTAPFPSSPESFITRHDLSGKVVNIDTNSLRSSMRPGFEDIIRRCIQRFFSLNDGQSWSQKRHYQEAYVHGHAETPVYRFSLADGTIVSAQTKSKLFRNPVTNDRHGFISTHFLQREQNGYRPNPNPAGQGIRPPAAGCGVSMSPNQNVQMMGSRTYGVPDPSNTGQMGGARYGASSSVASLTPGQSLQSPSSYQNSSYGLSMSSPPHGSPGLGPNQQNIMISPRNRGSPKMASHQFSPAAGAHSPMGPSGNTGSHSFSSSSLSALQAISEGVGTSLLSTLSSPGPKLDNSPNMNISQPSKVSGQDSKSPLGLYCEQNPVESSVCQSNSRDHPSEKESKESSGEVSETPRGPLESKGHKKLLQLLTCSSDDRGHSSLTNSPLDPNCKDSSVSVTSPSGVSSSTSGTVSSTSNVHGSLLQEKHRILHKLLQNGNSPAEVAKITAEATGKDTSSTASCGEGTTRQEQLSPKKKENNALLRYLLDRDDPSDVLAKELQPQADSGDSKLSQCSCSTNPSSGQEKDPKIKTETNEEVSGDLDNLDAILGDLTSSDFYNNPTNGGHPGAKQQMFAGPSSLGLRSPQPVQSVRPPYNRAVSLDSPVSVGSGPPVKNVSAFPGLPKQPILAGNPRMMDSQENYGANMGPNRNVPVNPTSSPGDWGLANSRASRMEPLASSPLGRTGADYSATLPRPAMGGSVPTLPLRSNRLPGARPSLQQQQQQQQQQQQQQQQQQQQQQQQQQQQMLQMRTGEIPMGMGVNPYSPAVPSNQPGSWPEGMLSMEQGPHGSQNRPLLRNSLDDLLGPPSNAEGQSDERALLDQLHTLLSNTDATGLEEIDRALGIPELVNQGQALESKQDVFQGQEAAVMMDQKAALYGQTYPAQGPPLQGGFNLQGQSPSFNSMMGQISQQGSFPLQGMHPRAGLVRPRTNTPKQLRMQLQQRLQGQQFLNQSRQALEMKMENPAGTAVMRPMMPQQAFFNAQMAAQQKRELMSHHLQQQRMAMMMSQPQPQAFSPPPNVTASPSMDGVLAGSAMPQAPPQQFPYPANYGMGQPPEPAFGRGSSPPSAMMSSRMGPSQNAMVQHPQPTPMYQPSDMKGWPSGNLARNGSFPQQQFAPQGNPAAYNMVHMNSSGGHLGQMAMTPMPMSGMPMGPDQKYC
MPTP counter = mitochondrial membrane potential, counter-screen | shares compounds with MPTP block | isolated mitochondria, Rhodamine 123 fluorescence | inhibition, % at 10 µM | 5,000 tested, 78% active; in the data active means inhibition above about 22%;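 further: 0% = DMSO vehicle and 100% = positive control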
MPTP swell DR = MPTP inhibition, dose response swelling confirmation | IC50, µM | isolated mitochondria swelling, absorbance | 780 tested, 58% active | AID 651561 | shares compounds with MPTP block; in the data active means IC50 below about 20 µM
MPTP counter DR = counter-screen for mitochondrial permeability transition pore inhibitors, dose response. shares compounds with MPTP block. AID 651564. isolated mitochondria counterscreen, fluorescence read-out. IC50, µM. 780 tested, 49% active; in the data active means IC50 below about 80 µM
An asterisk follows results filed as active; i = inactive; nt = no result shown; + = active, no number. Shown are actives, neighbours in structure and some others; about 4.1% of the full set was active somewhere.

SMILES	MIN6 prolif	GRIN3A LBD mod	FAS-TE inh	MPTP block	pCIP destab	MPTP counter	others
Cc1ccc(NC(=O)Nc2nnc(-c3ccncc3)s2)cc1C	-6.1	8.7	1.6	86.6*	-13.4	78.8*
O=C(NCCCn1ccnc1)Nc1ccc(Cl)c(Cl)c1	0.0	3.8	-3.5	79.0*	-1.2	88.0*
CCCCC[C@@H](C)N1C[C@H](COCc2ccccc2)Oc2cc(N3CCC[C@H]3CO)ccc2S1(=O)=O	nt	nt	3.3	3.6	nt	nt
CCOC(=O)c1[nH]c(C)c(/C(O)=C2\C(=O)C(=O)N(CCN3CCOCC3)C2c2cccs2)c1C (stereo not given)	0.4	-1.0	-10.1	+	-6.8	1.0
CC(=O)c1sc(N/N=C\c2cccc(Br)c2)nc1C	-2.5	3.2	16.8	8.9	-14.9	nt
COc1ccc(C(C)(O)c2nc(-c3ccncc3)cs2)cc1 (stereo not given)	nt	nt	-6.2	6.1	nt	nt
CC(C)c1ccc(OCc2ccc(C(=O)N3CCCC3)o2)cc1	0.0	-1.5	-3.8	84.0*	-7.1	11.7	MPTP swell DR=12*;MPTP counter DR=18.1*
S=C(NCc1ccccc1)N1CCN(Cc2ccc3c(c2)OCO3)CC1	0.3	-0.8	-11.0	-5.6	-9.9	nt
OC(CNCCc1ccccc1)COc1ccc(OCC(O)CNCCc2ccccc2)cc1 (stereo not given)	-4.0	-0.2	-7.4	-4.4	-0.5	nt
CCOC(=O)CNCCC(=O)c1ccc(Br)cc1	-3.5	22.2*	1.5	55.2*	5.5	-4.0	MPTP swell DR=i;MPTP counter DR=>80
CC1=C([N+](=O)[O-])C(c2ccccc2)C2=C(N1)c1ccccc1C2=O (stereo not given)	-4.4	0.4	20.4	87.8*	-2.9	65.3*
Cc1noc(C)c1-c1ccc(C(=O)Nc2ccccc2)c2occc12	nt	nt	8.1	2.0	nt	nt
CCOc1ccc(-n2c(=S)sc3c(=O)n(-c4ccccc4)c(SC)nc32)cc1	0.5	0.6	25.6	0.0	-6.7	nt
O=C(c1cccs1)N1C[C@H](O)[C@@H](n2cc(-c3ccc(F)cc3)nn2)C[C@@H]1c1ccccc1	nt	nt	-1.7	-1.2	nt	nt
CCCCNS(=O)(=O)c1ccc(S(=O)(=O)NCc2ccncc2)cc1	-1.7	2.3	-4.6	80.0*	4.0	70.3*
CC1(C(=O)Nc2cccc(OC(F)(F)F)c2)Cc2c(-c3cccc(C(N)=O)c3)ccnc2O1 (stereo not given)	nt	nt	17.4	-0.6	nt	nt
CCCCCCCn1c(=N)n(CC(=O)c2ccco2)c2ccccc21	-3.8	-2.0	3.9	82.9*	-4.5	40.6*
CCc1ccc(NC(=O)C(C)OC(=O)Cc2cc(OC)c(OC)c(OC)c2)cc1 (stereo not given)	-0.5	-0.9	4.8	0.0	nt	nt
FC(F)(F)c1cccc(NC(=S)Nc2cccc(NC(=S)Nc3cccc(C(F)(F)F)c3)n2)c1	-4.0	3.7	39.1	90.9*	1.0	63.8*
O=C(Nc1ccc(Cl)c(Cl)c1)N1CCSC1c1ccco1 (stereo not given)	-6.0	-3.3	17.3	91.8*	-11.7	91.0*
O=C(NCCCN1CCCC1=O)Nc1ccc(F)c(Cl)c1	-0.9	-1.5	-0.1	84.2*	-0.6	92.1*
N#Cc1c(NC(=O)CSc2nc(N)cc(=O)[nH]2)sc2c1CCCCCC2	-2.2	-6.0	-2.9	83.2*	-15.3	59.2*
FC(F)(F)c1cccc(NC(=S)NCC2COc3ccccc3O2)c1 (stereo not given)	-6.1	22.9*	34.2	80.8*	-3.0	80.8*
O=C(C1CC1)N1CCc2cc(S(=O)(=O)NCCC3=CCCCC3)ccc21	-2.5	-14.6	13.2	62.4*	7.4	46.0*
COc1ccc(C2CC(c3ccccc3)=NN2C(=S)Nc2ccccc2)cc1 (stereo not given)	-3.4	-0.6	42.5	1.2	-20.8	nt
SMILES	MIN6 prolif	GRIN3A LBD mod	FAS-TE inh	MPTP block	pCIP destab	MPTP counter	others
COc1ccc(NC(=O)C2Cc3c(-c4ccccc4)ccnc3O2)cc1OC (stereo not given)	nt	nt	-5.9	59.4*	nt	84.7*
Cc1ccccc1Cn1c(=N)n(CC(O)c2ccco2)c2ccccc21 (stereo not given)	-3.0	-0.7	-5.0	-1.5	-1.3	nt
COc1cc(OC)c(NC(=S)Nc2cc(Cl)cc(Cl)c2)cc1Cl	-2.8	26.7*	43.1	104.0*	-0.1	83.6*
CCc1nc2ccc(C(=O)N3CCN(c4ccccc4)CC3)cn2c1N(C)CCCc1ccccc1	nt	nt	15.9	-1.5	nt	nt
N/C(=N\OC(=O)c1ccc(Cl)cc1)c1[nH]ncc1Br	-3.6	-4.4	-21.1	2.3	-3.8	nt
Cc1ccccc1C(=O)NCCN1CCC(n2c(=O)[nH]c3ccccc32)CC1	nt	nt	-13.9	1.1	nt	nt
CCC(C)CN1C(=O)CN(S(C)(=O)=O)CC1(C)C(=O)Nc1c(C)cccc1C (stereo not given)	nt	nt	nt	15.3	nt	nt
COC(=O)c1cccc(N2C(=O)C[C@](Sc3ccc(C)cc3)(C(=O)OC)[C@H]2c2ccccc2)c1	nt	nt	26.8	0.2	nt	nt
Cc1cc(C(=O)Nc2ccccc2)oc(=O)c1	-2.4	4.5	-4.0	0.4	-0.4	nt
O=C(O)c1ccccc1SC1CC(=O)N(c2ccccc2)C1=O (stereo not given)	0.0	-5.4	-5.9	-5.4	-8.7	nt
S=C(Nc1ccc(Cl)cc1Cl)NC1CCCCC1	-6.1	-4.2	6.9	85.6*	-3.2	108.8*
COc1ccc(CCc2nnc(CCC(=O)N(C)Cc3ccnc4ccccc34)o2)cc1	0.0	-0.3	-7.2	79.4*	-22.1	30.4*
CC1CCC2C(=O)N(c3ccc(Cc4ccncc4)cc3)C(=O)C2C1 (stereo not given)	1.5	-0.2	1.1	86.6*	-17.0	89.1*
CN(C)CCCN1c2ccccc2CCc2ccc(Cl)cc21	-7.7	0.6	-8.1	79.5*	4.7	-15.2
C/C(=N\Nc1ccc([N+](=O)[O-])cc1)c1ccc(C#N)cc1	-2.6	9.2	-2.0	28.4	-3.3	nt
C[C@@]12CCC=C[C@H]1[C@H](c1ccccc1Br)N(Cc1ccccc1)C2=O	nt	-0.7	19.0	0.3	nt	nt
CC(C)Nc1ncnc2ccc(Br)cc12	-3.0	7.4	-6.7	58.8*	-9.1	38.2*
CCCCc1cc(=O)oc2cc(OCc3cc(OC)c(OC)c(OC)c3)c(Cl)cc12	0.0	0.7	3.2	87.5*	-11.1	-4.1	MPTP swell DR=2.98*;MPTP counter DR=5.05*
CN1CCN(C2=Cc3cc(Cl)ccc3Sc3cc(F)ccc32)CC1	-3.7	1.0	28.1	90.6*	-3.1	-12.6
O=C1c2cc(Cl)ccc2-c2c(O)cc(Cl)cc21	nt	13.7*	2.8	98.7*	nt	77.8*
O=C(NCCc1ccccc1)Nc1ccc(Cl)cc1	0.0	15.8*	-3.3	75.9*	-2.0	72.2*
Oc1ccc(Cl)cc1Cc1cc(Cl)ccc1O	-7.8	17.2*	18.6	86.4*	-15.3	86.5*

High-throughput results: PubChem, Sanford-Burnham Center for Chemical Genomics
